Among the data in PubChem BioAssay AID1117361 (Southern Research Institute, 2015) are outcome values, retold here.

About 900 (25%) of roughly 3,600 compounds were called active. How the calls were made is not given here. A selection follows. Where a call stands in place of a potency, no number is given. Potency and affinity values are given separately.

This assay concerns the target Protein Tat (Human immunodeficiency virus type 1 group M subtype B (isolate HXB2)) (UniProt P04608). Briefly: HIV-1 Tat–TAR interaction blockers – biochemical, fluorescence polarization, FAM-labeled TAR RNA, counter-screen for Vif-APOBEC3G degradation inhibitor project, dose response (AID 1117361). The note with it: Tat-TAR RNA binding; series mostly up to 100 µM. (In fluorescence polarisation assays a small probe gives low polarisation when free and higher when bound to something large.)
Consider `Cc1cccc(C)c1N1C(=O)C2ON(c3ccccc3)C(c3ccncc3)C2C1=O` (stereo unspecified), for which the molecule was classed as inactive.

Turning to `O=C(Nc1cnn(Cc2c(Cl)cccc2Cl)c1)c1ccc([N+](=O)[O-])cc1`, the result was inactive. In the case of `Cc1nn(CC(=O)NCc2ccccc2Cl)c(C)c1[N+](=O)[O-]`, the result was inactive. Consider `CC(C)c1nc2sc3c(NCc4ccco4)ncnc3c2c2c1COC(C)(C)C2`, for which the molecule was classed as inactive. As for `Cc1sc2ncnc(OCC(=O)N3CCN(S(=O)(=O)c4ccc(Cl)cc4)CC3)c2c1C`, the molecule was classed as inactive. As for `CCC(=O)Nc1cc2c(cc1C(=O)CC)OCCO2`, the result was inactive.

With `CCCC(=O)NC1=C(Cl)C(=O)c2ccccc2C1=O`, the result was inactive. For the molecule `Cc1ccc(S(=O)(=O)Nc2ccc3nc(C)sc3c2)cc1`, the molecule was classed as inactive.

In the case of `COc1ccc(N2CCN(C(=O)COc3ccccc3)CC2)cc1`, the outcome was inactive.

As for `CCOc1ccc(S(=O)(=O)Nc2ccc(S(=O)(=O)N3CCCCC3)cc2)cc1`, the molecule was called inactive. The entry for `CCN1CCN(c2ccc(NC(=O)Cc3ccccc3)cc2)CC1` is “inactive”; for `CC(=O)N1CCN(c2ccc(NCc3ccc4c(c3)OCO4)cc2)CC1` it is “inactive”; for `Cc1snc(S(=O)(=O)Cc2ccccc2Cl)c1C#N` it is “inactive”.

Turning to `COc1ccc(/C=C/CN2CCN(Cc3ccccc3)C(CCO)C2)cc1` (stereo unspecified), the molecule was classed as inactive. `CSc1ccccc1NC(=O)c1noc2c1CCC2`: the outcome was inactive.

For the molecule `CCCCS(=O)(=O)N1CCCC(C(=O)N2CCOCC2)C1` (stereo unspecified), the molecule was called inactive. On to `COc1ccc(C2CC(O)(c3ccccc3)Oc3c(C)ccc(C)c32)cc1` (stereo unspecified), for which the molecule was classed as inactive. Take `Cn1c2ccccc2c2ccc3c(c21)C(=O)C=CC3=O`: the molecule was classed as inactive. For `CCOc1cc(C(C(=O)NCC2CCCO2)N(C(=O)Cn2nnc3ccccc32)c2cccc(OC)c2)ccc1O` (stereo unspecified), the molecule was called inactive.

For the molecule `Cc1ccc(CN(C(=O)Cn2nnc3ccccc32)C(C(=O)NCc2ccco2)c2cccs2)cc1` (stereo unspecified), the call was inactive. With `CCCCn1c(SCC(=O)Nc2ccc3c(c2)OCCO3)nnc1C(CC)N(C)C` (stereo unspecified), the molecule was called inactive. Take `C/C(=N\Nc1ccc2nncn2n1)c1ccc(Br)s1`: the result was inactive. Under `COc1cc(Cc2cnc(N)nc2N)cc(OC)c1OC` stands “inactive”. Regarding `O=C1C(C=NC2CC2)=C(O)c2ccccc21`, the outcome was inactive. Turning to `O=C(CN1CCN(CC(=O)Nc2ccc3c(c2)OCO3)CC1)Nc1ccc(F)cc1`, the molecule was classed as inactive. With `COc1ccc(Cl)cc1N(CC(=O)Nc1ccc2c(c1)OCCO2)S(C)(=O)=O`, the molecule was called inactive. Under `CCn1c(=O)c2cc(C(=O)N(C)c3ccccc3F)sc2c2ccccc21` stands “inactive”; under `CCOC(=O)N1CCC(NC(=O)C2CCN(c3nc(-c4ccc(OC)cc4)no3)CC2)CC1`, “inactive”. Turning to `CC(C)Oc1ccc(C(=O)N(Cc2ccco2)C2CCS(=O)(=O)C2)cc1` (stereo unspecified), the outcome was inactive. Regarding `CCOC(=O)C1CCCN(C(=O)c2c(-c3ccccc3Cl)noc2C)C1` (stereo unspecified), the molecule was classed as inactive. For the molecule `Cc1cc(C(=O)OC2CCOC2=O)c2ccccc2n1` (stereo unspecified), the result was inactive. With `CCOC(=O)C1CCCN(Cc2ccc(O)c(OC)c2)C1` (stereo unspecified), the molecule was called inactive. Take `Cc1oc(-c2ccccc2)nc1C(=O)OCC(=O)NCc1ccc(F)cc1`: the call was inactive. Take `O=C(OCC(=O)N1CCN(C(=O)c2ccco2)CC1)c1cc(-c2ccco2)nc2ccccc12`: the outcome was inactive. As to `CS(=O)(=O)N(CC(=O)NCc1ccc2c(c1)OCO2)Cc1ccccc1`, the call was inactive. Regarding `O=C(CCCc1c[nH]c2ccccc12)NCc1ccc2c(c1)OCO2`, the molecule was classed as inactive.
